RGS16-Gao HTS: modulates binding between human RGS16 and Galphao; binding response (% of control), % at 10 µM; O15492+P09471; hit rate 0.38% among 220,000; bead-based flow cytometry RGS16-Galphao binding, fluorescence; actives lie on both sides;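 also: Galphao activated by GDP with aluminum fluoride before binding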
Avidin bead fluor: compound fluoresces at 488/530 nm on avidin beads | compound fluorescence 488/530 nm, flow cytometry; stronger effect = higher value | fluorescence (KMESF) at 10 µM | hit rate 0.38% among 220,000 | AID 1775; in the data active = fluorescence above about 47
RGS8-Gao: modulates binding of RGS8 to human Galphao; multiplexed bead flow cytometry; actives lie on both sides; P09471; response (percent of control binding), % at 10 µM; hit rate 0.34% among 220,000; AID 1423; in the data active = response below about 60% or above about 140%; inactive = in between;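 also: Galphao activated as the GDP aluminium fluoride complex binding bead-coupled RGS8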
Target sequence (P09471 whole entry, looked up): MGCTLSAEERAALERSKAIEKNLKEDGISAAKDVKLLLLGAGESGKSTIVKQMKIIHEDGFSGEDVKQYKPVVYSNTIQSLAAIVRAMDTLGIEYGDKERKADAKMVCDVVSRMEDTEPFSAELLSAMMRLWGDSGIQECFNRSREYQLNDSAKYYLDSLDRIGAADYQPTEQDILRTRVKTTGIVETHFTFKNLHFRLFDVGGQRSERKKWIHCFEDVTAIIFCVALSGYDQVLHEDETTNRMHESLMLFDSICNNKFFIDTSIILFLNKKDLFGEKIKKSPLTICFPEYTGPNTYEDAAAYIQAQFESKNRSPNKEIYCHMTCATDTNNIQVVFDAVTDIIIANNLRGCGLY
GSH bead fluor: compound fluoresces at 488/530 nm on GSH beads. GSH beads flow cytometry, compound fluorescence 488/530 nm; stronger effect = higher value. fluorescence (KMESF) at 10 µM. hit rate 0.25% among 190,000; in the data active = fluorescence above about 89;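 also: glutathione beads carrying GST-tagged Bcl family fusion proteins plus one bare bead set; values are compound well signal with DMSO vehicle wells as background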
RGS7-Gao: regulators of human RGS7-Galphao interaction. P09471. Multiplexed bead flow cytometry, RGS7-Galphao binding; actives lie on both sides. binding response (% of control), % at 10 µM. hit rate 0.35% among 220,000; in the data active = binding response below about 49% or above about 150%; inconclusive = no clear call, values can overlap the other calls; inactive = in between;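 also: fluorescent Galphao held in activated GDP-AlF4 state binding bead-coupled RGS7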
RGS4-Gao reg: human RGS4-Galphao interaction regulation | P09471 | AID 1415 | Multiplexed bead flow cytometry, RGS4-Galphao binding; actives lie on both sides | binding response (% of control), % at 10 µM | hit rate 0.33% among 220,000; in the data active = binding response below about 49% or above about 150%; inactive = in between;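 also: fluorescent Galphao activated with aluminum fluoride binding bead-coupled RGS4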
RGS4-Gao HTS: modulates binding between human RGS4 and Galphao; multiplexed bead flow cytometry, RGS–Galpha-o binding; hit rate 99% among 1,600; AID 1504; RGS4–Galpha-o binding response, % at 10 µM; shares compounds with RGS16-Gao HTS;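 also: fluorescently labeled Galpha-o bound to GDP with aluminium fluoride binding biotinylated RGS beads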
Avidin counter: biotin-avidin bead binding disruption counter-screen | inhibition, % at 10 µM | shares compounds with RGS16-Gao HTS | AID 1783 | 1,700 tested, under 10 active | streptavidin beads, fluorescein-biotin binding, flow cytometry;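 active = inhibition above 50%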;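 also: median green fluorescence of gated singlet beads compared with DMSO control wells; 0% = DMSO wells and 100% = complete loss of bead fluorescence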
RGS8-Gao single: RGS8-Galphao interaction regulation, single point confirmation. shares compounds with RGS16-Gao HTS. bead-based flow cytometry RGS8-Galphao binding, fluorescence; actives lie on both sides. binding response (% of control), % at 10 µM. hit rate 3% among 1,700. AID 1836; in the data active = binding response below about 72% or above about 130%; inactive = in between;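 also: Galphao activated as GDP AlF4 complex before binding bead RGS8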
RGS7-Gao confirm: RGS7-Galphao interaction regulation, single point confirmation | bead-based flow cytometry RGS7-Galphao binding; actives lie on both sides | response (percent of control binding), % at 10 µM | hit rate 7.8% among 1,700 | shares compounds with RGS16-Gao HTS | AID 1837; in the data active = response below about 75% or above about 130%; inactive = in between;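 also: fluorescent Galphao activated with GDP and aluminum fluoride binding bead-coupled RGS7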
RGS16-Gao conf: confirmation of regulators of human RGS16-Galphao interaction; shares compounds with RGS16-Gao HTS; bead-based flow cytometry, RGS16-Galphao binding; actives lie on both sides; response (% of control binding), % at 10 µM; hit rate 4% among 1,700; AID 1838; in the data active = response below about 74% or above about 130%; inactive = in between;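 also: Galphao activated as the GDP aluminium fluoride complex binding bead-coupled RGS16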
RGS4-Gao confirm: confirmation of regulators of human RGS4-Galphao interaction | shares compounds with RGS16-Gao HTS | hit rate 4% among 1,700 | binding response (% of control), % at 10 µM | RGS4-Galphao binding, multiplexed bead flow cytometry; actives lie on both sides | AID 1840; in the data active = binding response below about 74% or above about 130%; inactive = in between
RGS19-Gao conf: RGS19-Galphao interaction regulation, single point confirmation; shares compounds with RGS16-Gao HTS; bead-based flow cytometry RGS19-Galphao binding; actives lie on both sides; response (percent of control binding), % at 10 µM; hit rate 5% among 1,700; in the data active = response below about 50% or above about 160%; inactive = in between;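 also: 100% = no compound control and 0% = blank background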
Target sequence (P09471 whole entry, looked up): as above
Target sequence (P49795 whole entry, looked up): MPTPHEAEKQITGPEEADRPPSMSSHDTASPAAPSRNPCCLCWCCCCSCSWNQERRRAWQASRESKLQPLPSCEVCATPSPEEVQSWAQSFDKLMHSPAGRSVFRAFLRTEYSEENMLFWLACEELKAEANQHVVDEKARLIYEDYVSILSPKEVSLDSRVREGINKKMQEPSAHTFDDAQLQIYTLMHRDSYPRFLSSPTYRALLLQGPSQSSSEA
The depositor's hits bear a star; ? = inconclusive; . = no result given; [ ] = dose if it differs, or a comment. This is a sample that favours compounds with a hit; in the whole collection about 1.2% have one here. Unless noted, no rule for the calls is given here.

SMILES	RGS16-Gao HTS	Avidin bead fluor	RGS8-Gao	GSH bead fluor	RGS7-Gao	RGS4-Gao reg	Avidin counter	RGS8-Gao single	RGS7-Gao confirm	RGS16-Gao conf	RGS4-Gao confirm	RGS19-Gao conf	others
CC(C)(CN1CCN(C(c2ccccc2)c2ccccc2)CC1)NS(=O)(=O)c1ccccc1	101	6	103	.	?	100	.	.	.	.	.	.
NC(=O)c1c(NC(=O)CN2C(=O)CCC2=O)sc2c1CCCCC2	113	8	105	28	106	105	.	.	.	.	.	.
O=[N+]([O-])c1ccc(O)c(C(C#Cc2ccccc2)N2CCOCC2)c1 (stereo not drawn)	93	4	99	.	?	94	.	.	.	.	.	.
O=C(Nc1ccc(O)c(C(=O)O)c1)Oc1ccccc1	94	2	99	.	?	101	.	.	.	.	.	.
Clc1ccc(C2=CSC3=NCCN23)cc1Cl	-14*	0	18*	11	-0.4*	-19*	0	102	91	100	98	104
CCC(=O)Nc1cc(ON=C(C)C)cc([N+](=O)[O-])c1	39	-2	34*	14	-15*	-40*	-2	99	99	101	98	102
Cc1nc(SCC(=O)O)c2oc3ccccc3c2n1	132	8	103	25	98	100	.	.	.	.	.	.
Cc1cc(C)c2c(=O)n(CC(=O)N3CCC(N4CCCCC4)CC3)sc2n1	64	3	82	16	117	92	.	.	.	.	.	.
COc1ccc(C)cc1NC(=O)C(Sc1nnc(Nc2cc(C)ccc2OC)s1)c1ccccc1 (stereo not drawn)	-13*	-3	3.4*	8	7.2*	11*	-2	105	109	107	104	98
COC(=O)c1[nH]c2cccc(OC)c2c1NC(=O)CCN1CCC(C)CC1	101	33	101	22	100	100	.	.	.	.	.	.
Cc1ccc(-c2nn3c(C)nnc3c3ccccc23)cc1S(=O)(=O)NCCO	111	73*	105	24	172*[activator]	115	1	98	96	98	102	88	RGS4-Gao HTS=115*
Cc1ccnc(NS(=O)(=O)c2ccc(N3C(=O)Nc4ccccc4N3O)cc2)c1	104	9	102	12	101	105	.	.	.	.	.	.
c1ccc(-c2csc3ncnc(NCc4ccccn4)c23)cc1	147	6	128	.	?	153*[activator]	-1	102	102	100	103	91
Cc1nnc(Nc2ccc3c(c2)ncn3C)c2ccccc12	220	13	146*[activator]	25	114	115	1	108	107	106	104	107	RGS4-Gao HTS=115*
CCc1ccc2c(COC(=O)c3n[nH]c4ccccc34)cc(=O)oc2c1	269	17	143*[activator]	26	111	120	0	99	93	97	97	84	RGS4-Gao HTS=120*
Cn1cc(Br)c(-c2cccc(N3C(=O)CCCC3=O)c2)n1	109	4	105	.	?	104	.	.	.	.	.	.
COC(=O)c1ccc(COc2ccc(/C=N/Nc3nc(C)cc(=O)[nH]3)cc2)cc1	101	18	100	.	?	109	.	.	.	.	.	.
O=C(O)c1ccccc1S(=O)(=O)NCC(O)COC1CCCCC1 (stereo not drawn)	102	15	102	30	100	101	.	.	.	.	.	.
CC1=NN(C(C#N)c2c(C)nn(Cc3ccccc3)c2C)C(C)(C)C1 (stereo not drawn)	102	13	102	16	?	100	.	.	.	.	.	.
CCCCCCNC(=O)N[C@H](C(=O)NCCC[C@H]1CN2C(=NC[C@H]2C)N1CCC(c1ccccc1)c1ccccc1)C(C)O (stereo partly drawn)	60	12	70	.	?	95	.	.	.	.	.	.
Cc1ccc(C(=O)CNc2ccc(Cl)cc2)cc1	104	8	103	12	107	103	.	.	.	.	.	.
OCCC1CN(Cc2nc3c(s2)CCCC3)CCN1CCc1ccccc1 (stereo not drawn)	101	5	99	17	103	99	.	.	.	.	.	.
OC(COc1ccc(Br)cc1)CN1CCOCC1 (stereo not drawn)	.	.	.	41	.	.	3	104	101	108	101	101
CC1(C)CC(=O)C(C=NCC(N)=O)=C(O)C1	151	12	146*[activator]	32	149	147	.	.	.	.	.	.	RGS4-Gao HTS=147*
CC(=O)c1ccc(OCCn2cnc3ccccc32)cc1	192*[activator]	18	120	10	109	112	-1	100	101	102	101	109	RGS4-Gao HTS=112*
SMILES	RGS16-Gao HTS	Avidin bead fluor	RGS8-Gao	GSH bead fluor	RGS7-Gao	RGS4-Gao reg	Avidin counter	RGS8-Gao single	RGS7-Gao confirm	RGS16-Gao conf	RGS4-Gao confirm	RGS19-Gao conf	others
CCc1ccc(NC(=O)CSc2nnc(Cn3c(=O)sc4ccccc43)n2C)cc1	105	27	102	16	104	103	.	.	.	.	.	.
Cc1ccc(OCCCCn2c(CO)nc3ccccc32)cc1	103	12	101	10	101	100	.	.	.	.	.	.
CC1=CC(C)(C)Nc2ccccc21	13*	4	63	13	73	77	0	100	100	102	103	104	RGS4-Gao HTS=77*
Cc1cccnc1NC(=O)C1CCCN(S(=O)(=O)c2ccc3c(c2)oc(=O)n3C)C1 (stereo not drawn)	229	7	142*[activator]	19	114	116	0	101	101	99	101	98	RGS4-Gao HTS=116*
CC(=O)NCCNS(=O)(=O)c1ccc(C)c([N+](=O)[O-])c1	113	5	108	.	118	115	.	.	.	.	.	.
COc1ccc(CC2CCOC2=O)cc1 (stereo not drawn)	-31*	10	92	37	96	94	-1	102	106	104	105	94	RGS4-Gao HTS=94*
CCC(=O)N1CCN(c2ccc(NC(=O)c3ccc4c(c3)OCCO4)cc2)CC1	101	3	100	11	94	97	.	.	.	.	.	.
CCCCCCC(C)OC(=O)c1ccccc1C(=O)O (stereo not drawn)	126	8	121	.	?	121	.	.	.	.	.	.
